According to PubChem BioAssay (Tox21):
Values joined by “and” are separate entries in the source; they are usually repeats but may differ in a detail not shown here. Identical values can stand only once. Inconclusive results are not listed. Some structures have more than one record in an assay (separate samples or runs), and their calls can disagree. Active and inactive are the calls of the source. Calls follow the shape of the dose curve; as a rule, active = well fitted curve in the direction sought with a large enough effect in the repeat runs; inconclusive = weak or mixed curves; inactive = no such curve, though single readings can be large; an effect the other way counts as inactive or inconclusive.

Columns and labels:
[1] = qHTS RealTime-Glo MT Cell Viability Assay in HepG2 cells - 40 hour (AID 1224870); also: nearly all actives have a fitted effect of over 50% in size
In short: (§1)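 Real-time viability: cells seeded at 600 per well together with NanoLuc and cell-permeant prosubstrate, compounds added after 5 h incubation. Luminescence tracked at 0, 8, 16, 24, 32 and 40 h of exposure.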

[2] = A CellTox Green Cytotoxicity Assay to monitor cytotoxicity in HEK293 cells - 40 hour (AID 1224871); also: nearly all actives have a fitted effect of over 45% in size
In short: (§2)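 Real-time, in one plate: 600 HEK293 cells/well with dead-cell DNA dye, pinned compound after 5 h, 37 C incubation over 40 h; viable cells give no appreciable fluorescence.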

[3] = qHTS RealTime-Glo MT Cell Viability Assay in HEK293 cells - 16 hour (AID 1224872); also: nearly all actives have a fitted effect of over 50% in size
In short: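 Luminescence generated by NanoLuc from substrate produced by living HEK293 cells served as the viability signal. Each value reflects the reading at its stated time point during continuous 40 h compound exposure at 37 C.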

[4] = qHTS RealTime-Glo MT Cell Viability Assay in HepG2 cells - 8 hour (AID 1224873); also: nearly all actives have a fitted effect of over 55% in size
In short: as §1

[5] = qHTS RealTime-Glo MT Cell Viability Assay in HEK293 cells - 40 hour (AID 1224874); settings: RealTime-Glo luminescence; max response: stronger effect = lower value; also: nearly all actives have a fitted effect of over 50% in size
In short: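 Kinetic, non-lysing viability readout. Seed HEK293 (600/well) with reagent, incubate 5 h at 37 C/5% CO2, pin 23 nL compound in DMSO, incubate at 37 C, read luminescence at 0, 8, 16, 24, 32, 40 h.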

[6] = A CellTox Green Cytotoxicity Assay to monitor cytotoxicity in HEK293 cells - 24 hour (AID 1224875); also: nearly all actives have a fitted effect of over 45% in size
In short: as §2

[7] = A CellTox Green Cytotoxicity Assay to monitor cytotoxicity in HepG2 cells - 16 hour (AID 1224876); also: nearly all actives have a fitted effect of over 45% in size
In short: (§3)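 Cytotoxicity was tracked as dead-cell DNA fluorescence in HepG2 cells treated with test compounds at 37 C; each time-point value comes from one kinetic series spanning 0, 8, 16, 24, 32 and 40 h.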

[8] = qHTS RealTime-Glo MT Cell Viability Assay in HepG2 cells - 32 hour (AID 1224877); also: nearly all actives have a fitted effect of over 55% in size
In short: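 Tox21 10K library screened in qHTS format on HepG2 cells carrying RealTime-Glo reagents. Compounds were added after a 5 h preincubation, and the luminescent signal from continuous culture was measured repeatedly during 40 h treatment.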

[9] = A CellTox Green Cytotoxicity Assay to monitor cytotoxicity in HepG2 cells - 24 hour (AID 1224878); also: nearly all actives have a fitted effect of over 45% in size
In short: as §3

[10] = A CellTox Green Cytotoxicity Assay to monitor cytotoxicity in HepG2 cells - 40 hour (AID 1224879); also: nearly all actives have a fitted effect of over 40% in size
In short: as §3
% is scaled to controls: 0 for no effect and ±100 for the full control effect; potency is read from the fitted curve at half-maximal effect.

COP(=S)(OC)Oc1ccc([N+](=O)[O-])cc1
inactive: Potency [1] | Potency [2] | Potency [3] | Potency [4] | max response [5] -19% and -8.77% | Potency [6] | Potency [7] | Potency [8] | Potency [9] | Potency [10]

CC(C)=CC1C(C(=O)OCc2coc(Cc3ccccc3)c2)C1(C)C (stereo not given)
inactive: Potency [1] | Potency [2] | Potency [3] | Potency [4] | max response [5] -17.8% | Potency [6] | Potency [7] | Potency [8] | Potency [9] | Potency [10]

Nc1ccc(-c2ccccc2)cc1
10 µM (active) and inactive: Potency [3]
active: Potency [5] 10 µM
inactive: Potency [1] | Potency [2] | Potency [4] | max response [5] -19.4% | Potency [6] | Potency [7] | Potency [8] | Potency [9] | Potency [10]

O=P(Oc1ccccc1)(Oc1ccccc1)Oc1ccccc1
inactive: Potency [1] | Potency [2] | Potency [3] | Potency [4] | max response [5] -17.9% and -13.8% | Potency [6] | Potency [7] | Potency [8] | Potency [9] | Potency [10]

c1ccc(NNc2ccccc2)cc1
active: Potency [2] 24.5 µM | Potency [6] 24.5 µM
inactive: Potency [1] | Potency [3] | Potency [4] | max response [5] -4.96% and -2.46% | Potency [7] | Potency [8] | Potency [9] | Potency [10]

CCC(C)c1cc([N+](=O)[O-])cc([N+](=O)[O-])c1O (stereo not given)
inactive: Potency [1] | Potency [2] | Potency [3] | Potency [4] | max response [5] 5.87% | Potency [6] | Potency [7] | Potency [8] | Potency [9] | Potency [10]

Cc1cc(C)cc(C)c1
inactive: Potency [1] | Potency [2] | Potency [3] | Potency [4] | max response [5] 1.65% and -3.48% | Potency [6] | Potency [7] | Potency [8] | Potency [9] | Potency [10]

C=CCN(CC=C)C(=O)C(Cl)Cl
inactive: Potency [1] | Potency [2] | Potency [3] | Potency [4] | max response [5] 8.06% and -1.16% | Potency [6] | Potency [7] | Potency [8] | Potency [9] | Potency [10]

N[C@@H](Cc1ccc(N(CCCl)CCCl)cc1)C(=O)O
inactive: Potency [1] | Potency [2] | Potency [3] | Potency [4] | Potency [6] | Potency [7] | Potency [8]
active: Potency [5] 4.69 µM

Nc1ccc(-c2ccc(N)c(N)c2)cc1N
inactive: Potency [1] | Potency [2] | Potency [3] | Potency [4] | max response [5] 10% | Potency [6] | Potency [7] | Potency [8] | Potency [9] | Potency [10]

C=CCc1ccc2c(c1)OCO2
inactive: Potency [1] | Potency [2] | Potency [3] | Potency [4] | max response [5] 13.1% and 2.61% | Potency [6] | Potency [7] | Potency [8] | Potency [9] | Potency [10]

O=c1oc2ccccc2c(O)c1C(CC(O)c1ccc(-c2ccc(Br)cc2)cc1)c1ccccc1 (stereo not given)
inactive: Potency [1] | Potency [2] | Potency [3] | Potency [4] | max response [5] -3.76% and 7.1% | Potency [6] | Potency [7] | Potency [8] | Potency [9] | Potency [10]

N#CCCCl
inactive: Potency [1] | Potency [2] | Potency [3] | Potency [4] | max response [5] 2.74% and -10.7% | Potency [6] | Potency [7] | Potency [8] | Potency [9] | Potency [10]

CCCCCCOC(=O)c1ccccc1C(=O)OCCCCCC
inactive: Potency [1] | Potency [2] | Potency [3] | Potency [4] | max response [5] -22.3% | Potency [6] | Potency [7] | Potency [8] | Potency [9] | Potency [10]

CCC(C)(C)c1ccc(O)cc1
active: Potency [2] 49.5 µM and 43.6 µM | Potency [6] 49.5 µM and 49 µM | Potency [7] 44.1 µM and 43.6 µM | Potency [9] 49.5 µM and 43.6 µM and 23.9 µM | Potency [10] 44.1 µM and 38.9 µM and 21.3 µM
inactive: Potency [1] | Potency [3] | Potency [4] | max response [5] -5.76% and -0.143% | Potency [8]

O=C(CCl)c1ccccc1
active: Potency [5] 43.6 µM
inactive and 54.9 µM (active): Potency [2]
inactive and 49 µM (active): Potency [3]
inactive: Potency [1] | Potency [4] | max response [5] -7.31% | Potency [6] | Potency [7] | Potency [8] | Potency [9] | Potency [10]

C=C(C)[C@H]1Cc2c(ccc3c2O[C@@H]2COc4cc(OC)c(OC)cc4[C@@H]2C3=O)O1
inactive: Potency [2] | Potency [6] | Potency [7]
24.5 µM (active) and inactive: Potency [4]
active: Potency [1] 44.2 µM and 27.5 µM | Potency [3] 88.2 nM and 15.5 nM and 107 nM | Potency [5] 55.7 nM and 11 nM and 47.7 nM | Potency [8] 44.2 µM and 27.5 µM | Potency [9] 49.6 µM and 38.9 µM | Potency [10] 24.9 µM and 24.5 µM

CC(C)NC(C)C
inactive: Potency [1] | Potency [2] | Potency [3] | Potency [4] | max response [5] 17.8% and 3.33% | Potency [6] | Potency [7] | Potency [8] | Potency [9] | Potency [10]
